What follows are compounds tested against T1, Aspartate--tRNA(Asp/Asn) ligase (Mycobacterium tuberculosis (strain ATCC 25618 / H37Rv)) (UniProt P9WFW3) (assay: Assay for Asp RNA synthetase-1 from Mycobacterium tuberculosis). Settings: 30 µM.
T1 sequence (whole entry): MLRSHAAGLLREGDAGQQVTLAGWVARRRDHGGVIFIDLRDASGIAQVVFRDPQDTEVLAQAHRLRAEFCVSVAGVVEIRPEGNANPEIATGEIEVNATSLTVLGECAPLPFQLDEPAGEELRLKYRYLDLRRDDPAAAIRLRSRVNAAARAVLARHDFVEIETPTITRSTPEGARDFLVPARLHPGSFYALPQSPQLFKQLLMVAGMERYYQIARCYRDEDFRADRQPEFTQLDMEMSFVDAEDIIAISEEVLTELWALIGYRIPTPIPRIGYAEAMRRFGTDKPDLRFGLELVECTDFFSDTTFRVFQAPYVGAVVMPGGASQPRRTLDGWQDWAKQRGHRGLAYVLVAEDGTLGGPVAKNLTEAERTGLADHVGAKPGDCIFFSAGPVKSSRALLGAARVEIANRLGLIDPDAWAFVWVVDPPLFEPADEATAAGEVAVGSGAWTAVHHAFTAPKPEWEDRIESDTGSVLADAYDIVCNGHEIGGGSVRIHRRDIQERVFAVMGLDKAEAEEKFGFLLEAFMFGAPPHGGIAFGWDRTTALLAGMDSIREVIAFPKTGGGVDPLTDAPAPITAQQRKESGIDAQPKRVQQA
Format: functional
Set-up: scale not given: in the data most compounds retested in dose-response had high values

SMILES | Percent Effect
CS(=O)(=O)NCc1cc2n(n1)CCCN(Cc1cccc(C#N)c1)C2 | 0.342%
CC(C)n1ccnc1CN1CCCN(C(=O)c2cc(Cl)c[nH]2)CC1 | 3.35%
O=C(c1cnccn1)N1CCc2onc(CN3CCOCC3)c2C1 | -0.84%
Cc1nc(C)n(CC2CCCN2Cc2nc(C3CC3)no2)n1 (stereo not given) | 0.278%
CC(C)Cc1noc(CN2CCCC(Cn3cncn3)C2)n1 (stereo not given) | -2.91%
CCCS(=O)(=O)N1CCOCC2(CCN(c3ccccn3)C2)C1 (stereo not given) | -2.85%
CCc1nc(C)c([C@H]2CN(C)C[C@@H]2C(=O)Nc2ccc(OC)cc2)[nH]1 | -1.19%
Cc1ccccc1N1CC2(CCN(S(=O)(=O)C3CC3)C2)CC1=O (stereo not given) | -1.07%
COCC1COCCC12CCN(C(=O)CCc1ccccc1)CC2 (stereo not given) | 3.96%
CCN1CC2(CC1=O)CN(C(=O)c1ccco1)CCN(C(=O)N(C)C)C2 (stereo not given) | 0.684%
C[C@@H]1CN(C2(C(=O)N3CCOCC3)Cc3ccccc3C2)C[C@H](C)O1 | 0.585%
COc1ncccc1NC(=O)N(Cc1ccc(C)o1)C1CC1 | -0.455%
C[C@@H]1C[C@@H]2CCN(C(=O)c3cnccn3)C[C@H]2O1 | 0.69%
Cc1nc(-c2ccc(Cl)s2)sc1C(=O)NCCS(N)(=O)=O | -0.408%
CC(=O)NCC1CCN(CC2CCOc3ccccc3C2)CC1 (stereo not given) | 1.5%
N#Cc1ccc(OC2CCN(C(=O)c3ccc4c(c3)OCO4)CC2)nc1 | -8.83%
Cc1nc(CNC(=O)NCC(O)c2ccc(F)cc2F)cs1 (stereo not given) | -6.13%
Cn1cnnc1S(=O)(=O)C1CCN(S(=O)(=O)c2c(Cl)cccc2Cl)CC1 | -0.575%
Cc1cc(C)nc(CCNC(=O)C(c2ccc(F)cc2)N(C)C)n1 (stereo not given) | -1.5%
CC(=O)N1CCCCC1c1nc2c(c(N3CCCCC3)n1)CN(C)CC2 (stereo not given) | -1.98%

SMILES | Percent Effect
O=C(c1ccccc1OCC1CC1)N1CCCC(n2ccnc2)C1 (stereo not given) | 6.48%
CC(=O)N1CCC(C(=O)NCCN2CCC(C)CC2)CC1 | 0.167%
CC(=O)NCC(=O)N1CC[C@H](OCC2CC2)[C@@H]1Cc1cccnc1 | 1.14%
Cn1ccnc1CN1CC[C@@H](NS(C)(=O)=O)[C@@H]1Cc1cccnc1 | -0.168%
COc1ccc(C(=O)N2CCC(Nc3cccnn3)CC2)c(OC)c1 | -0.568%
CCN1C[C@@H]2[C@@H](OC)CCN(S(=O)(=O)c3ccccc3)[C@@H]2C1 | -4.66%
CCN(Cc1ccc2c(c1)OCO2)C(=O)NC(C)Cn1cccn1 (stereo not given) | -0.819%
Cc1ncsc1C(=O)NCCSCc1cccs1 | 2.21%
CCN(CCNC(=O)c1ccccc1Br)C1CC1 | -1.24%
Cc1cnc(N2CCn3cc(CNC(=O)CC4CC4)nc3C2)nc1 | 2.93%
CC(C)n1cc(CN2CCCN(C(=O)c3nccnc3N)CC2)cn1 | 6.6%
Cc1ccccc1C(=O)NCc1ccc(N2CCNC(=O)C2)cc1 | 0.212%
Cc1occc1C(=O)N1CC[C@@H](N2CCOCC2)[C@@H]1Cc1ccccc1 | 7.49%
Cc1nccnc1N1CC[C@@H](NC(=O)c2cnccn2)[C@H](O)C1 | 3.96%
CN(Cc1ccc(F)cc1)C(=O)NCc1nnc2n1CCCCC2 | -5.74%
CC(=O)N1CCCN(C(=O)NCCc2ccc(Cl)s2)CC1 | -3.04%
CC(C)NC(=O)N1C[C@H]2C[C@H](C(=O)NCc3ccccc3)[C@@H](C1)O2 | 2.3%
CCCNC(=O)Nc1cccc2c1CCN(S(C)(=O)=O)C2 | 6.02%
CCN(Cc1ccc2c(c1)OCO2)Cc1nc(C)no1 | 4.08%
O=C(NCCCN1CCCC1=O)Nc1ccc(Br)cc1Cl | -2.15%

Source: ChEMBL document CHEMBL3988442, “University of Dundee, Small-Polar-MMV Screening Library” (2021)
